According to PubChem BioAssay (NCATS):
Results filed as inconclusive are left out.

Experiment: qHTS Assay for Lipid Storage Modulators (AID 1519)
Details: Drosophila S3 cells, BODIPY lipid droplet/cell ratio, laser cytometry; measured here: cell count channel max response; cells loaded with oleic acid
In short: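 Cells seeded at 5,000 per well were treated with compounds over a concentration series and loaded with oleic acid (400 uM, as added). Lipid droplet fluorescence (488 nm excitation, 500-530 nm channel) was read by laser-scanning cytometry and normalized to 20 uM Triacsin C.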

| SMILES | max response |
| --- | --- |
| CN(C)C(=O)c1ccc(-c2nc(NCc3cccnc3)c3ccccc3n2)cc1 | 17% |
| N#Cc1cccc(NC(=O)N2CC3(CCN(C(=O)c4cccc(F)c4)CC3)C2)c1 | 17% |
| CC(C)NC(=O)N1CCC2(CC1)CCN(C(=O)c1cnccn1)CC2 | 15.3% |
| Cc1cccc(CNc2cc(-c3cccc(NS(C)(=O)=O)c3)ncn2)c1 | -3.18% |
| COc1ccc(C(=O)N2CCC3(CC2)CN(c2ccccn2)C3)cc1 | 15.9% |
| Cc1noc(C)c1-c1nccc(N2CCNCC2)n1 | 6.93% |
| CC[C@@]12CCCN3CCc4c(n(c5ccccc45)C(=O)C1)[C@H]32 | -16.7% |
| c1ccc(Nc2ncnc3ccc(-c4cccnc4)cc23)cc1 | -20.7% |
| CS(=O)(=O)N1CCC[C@@]2(CCN(c3ccncc3)C2)C1 | -15.6% |
| O=C(c1ccncc1)N1CCC[C@@]2(CCN(c3cccc(-c4ccccc4)c3)C2)C1 | 8.47% |
| c1ccc2c(N3CCNCC3)nc(-c3ccoc3)nc2c1 | 9.44% |
| O=C(c1csnn1)N1CCC2(CCCN(c3ccncc3)C2)CC1 | 0.465% |
| N#Cc1ccc(CN2CCCC3(CCN(C(=O)c4cc(C(F)(F)F)cc(C(F)(F)F)c4)CC3)C2)cc1 | 18.7% |
| N#Cc1ccccc1-c1ccc2ncnc(NCc3cccs3)c2c1 | 0.851% |
| CN(C)C(=O)c1ccc(-c2ccc3ncnc(NCc4cccnc4)c3c2)cc1 | 9.7% |
| CN(C)Cc1ccccc1-c1cncnc1NCc1ccccc1 | 9.37% |
| O=C(c1cnccn1)N1CCC2(CCN(Cc3ccncc3)CC2)CC1 | 2.59% |
| O=C(Nc1cccc(F)c1)N1CCC2(CC1)CCN(C(=O)c1cc(C(F)(F)F)cc(C(F)(F)F)c1)CC2 | -4.14% |
| N#Cc1ccc(CN2CCCC3(CCNCC3)C2)cc1 | 12.8% |
| O=C(Nc1ccccc1)N1CCCC2(CCNCC2)C1 | 18% |

| SMILES | max response |
| --- | --- |
| COc1ccccc1CNc1ncncc1-c1ccc(N(C)C)cc1 | -12.6% |
| O=S(=O)(c1ccccc1)N1CCC2(CCN(c3ccncc3)CC2)CC1 | 9.97% |
| CN(C)Cc1ccccc1-c1ccc2ncnc(NC3CC3)c2c1 | 12.6% |
| Cc1ccccc1-c1cncnc1N1CCNCC1 | 11% |
| COCC(=O)N1CCC2(CC1)CN(Cc1nccs1)C2 | 4.27% |
| O=C(Oc1ccccc1)N1CCC2(CCCN(c3ccncc3)C2)CC1 | 1.04% |
| COc1ccc(Oc2ncc3nc(CCc4ccccc4)c(=O)n(C)c3n2)cc1 | 9.28% |
| COc1cccc(-c2nc(N3CCNCC3)c3ccccc3n2)c1 | -17.6% |
| COc1ccc(NC(=O)N2CC[C@@]3(CCCN(C(=O)c4ccncc4)C3)C2)cc1 | 0.213% |
| O=c1c(-c2cc(F)cc(F)c2)nc2cnc(Oc3ccccc3)nc2n1C[C@H]1CCCO1 | 13.2% |
| COCCn1c(=O)c(-c2ccc(F)cc2)nc2cnc(Oc3ccc(OC)cc3)nc21 | -18.1% |
| CN1CCN(c2ccnc(-c3ccccc3C(F)(F)F)n2)CC1 | -19.5% |
| c1ccc(C(c2ccccc2)N2CC3(CCNCC3)C2)cc1 | -0.423% |
| CS(=O)(=O)N1CCC2(CCCN(Cc3ccccc3)C2)CC1 | 10.5% |
| Cc1cccc(CNc2ccnc(-c3cccc(NS(C)(=O)=O)c3)n2)c1 | 4.58% |
| CN1CCN(c2nc(-c3cccc(NS(C)(=O)=O)c3)nc3ccccc23)CC1 | 7.68% |
| COc1ccccc1CN1CCC2(CC1)CCN(C(=O)c1cc(C(F)(F)F)cc(C(F)(F)F)c1)CC2 | -5.08% |
| COc1ccc(NC(=O)N2CCC3(CC2)CCN(C(=O)c2cc(C(F)(F)F)cc(C(F)(F)F)c2)CC3)cc1 | 3.79% |
| CN(C)Cc1ccccc1-c1ccc2ncnc(NCc3cccs3)c2c1 | -0.921% |
| O=c1c(CCc2ccccc2)nc2cnc(N3CCOCC3)nc2n1C[C@H]1CCCO1 | -5.26% |
